Measurements published in PubChem BioAssay (EPA / NIEHS).
Inconclusive results are not listed. Calls of active or inactive are those of the source. How the source made its calls, unless noted: active means hit-call score of the fitted dose curve at least 0.9, where 1 is the maximum; inactive means score below 0.9.

How the values were obtained:
[1] = TOX21_p53_BLA_p2_viability: Viability Assessment in the Tox21 HCT-116 p53 Agonism Beta-lactamase Assay, Phase 2 (AID 2283591; active means hit-call score of the fitted dose curve at least 0.9, where 1 is the maximum;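 further: actives lower the ATP signal meaning cytotoxicity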)
In short: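 HCT-116 p53-bla cells (4000/well) rested 5 h at 37C, then received compounds in DMSO (217-fold dilution) for 16 h at 37C, 5% CO2. After the CCF4 read, CellTiter-Glo was added; ATP luminescence was read after 30 min at room temperature.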

[2] = biological target: Cellular tumor antigen p53 (Homo sapiens) (UniProt P04637); assay: TOX21_p53_BLA_p2_ratio: Tox21 HCT-116 p53 Agonism Beta-lactamase Assay, Ratio, Phase 2 (AID 2283592; active means hit-call score of the fitted dose curve at least 0.9, where 1 is the maximum)
Chain of Cellular tumor antigen p53 (Homo sapiens) (P04637 whole entry, looked up): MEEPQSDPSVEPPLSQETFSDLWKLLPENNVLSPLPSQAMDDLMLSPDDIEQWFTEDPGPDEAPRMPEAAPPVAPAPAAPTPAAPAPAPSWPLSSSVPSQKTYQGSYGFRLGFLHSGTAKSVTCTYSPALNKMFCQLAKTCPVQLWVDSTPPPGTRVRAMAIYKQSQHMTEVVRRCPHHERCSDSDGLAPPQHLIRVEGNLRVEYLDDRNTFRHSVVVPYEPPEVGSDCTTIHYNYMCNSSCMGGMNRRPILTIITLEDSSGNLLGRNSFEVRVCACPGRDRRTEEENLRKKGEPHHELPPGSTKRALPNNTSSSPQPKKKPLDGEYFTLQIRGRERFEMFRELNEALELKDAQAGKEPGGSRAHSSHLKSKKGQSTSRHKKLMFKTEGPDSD
In short: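 An inducible beta-lactamase reporter in HCT116 cells signals p53 pathway activation. After 16 h chemical exposure at 37C, cells load CCF4-AM substrate for 2 h at room temperature; activity is the cleaved/uncleaved emission ratio relative to DMSO.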

[3] = TOX21_p53_BLA_p3_viability: Viability Assessment in the Tox21 HCT-116 p53 Agonism Beta-lactamase Assay, Phase 3 (AID 2283593; active means hit-call score of the fitted dose curve at least 0.9, where 1 is the maximum;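 further: cells exposed to compound for 16 h before reading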)
In short: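 HCT-116 cells (4000/well) rested 5 h at 37C, then got DMSO compounds by pin tool (217-fold dilution) for 16 h at 37C, 5% CO2. After the bla read, CellTiter-Glo was added and luminescence read at 30 min, room temperature.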

[4] = TOX21_p53_BLA_p5_viability: Viability Assessment in the Tox21 HCT-116 p53 Agonism Beta-lactamase Assay, Phase 5 (AID 2283600; active means hit-call score of the fitted dose curve at least 0.9, where 1 is the maximum)
In short: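 Counter-readout for cytotoxicity: ATP-dependent luminescence from CellTiter-Glo, read in the beta-lactamase wells after 30 min at RT, following a 16 h compound exposure at 37C.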

[5] = biological target: Cellular tumor antigen p53 (Homo sapiens) (UniProt P04637); assay: TOX21_p53_BLA_p4_ratio: Tox21 HCT-116 p53 Agonism Beta-lactamase Assay, Ratio, Phase 4 (AID 2283601; active means hit-call score of the fitted dose curve at least 0.9, where 1 is the maximum)
In short: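 HCT116 cells carrying an inducible beta-lactamase reporter were plated at 4000 cells/well, rested 5 h, then exposed to compounds in DMSO (217-fold dilution) for 16 h at 37C. CCF4-AM substrate was loaded 2 h at room temperature; 460/530 nm emission ratio scored gain-of-signal versus DMSO.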

[6] = CCTE_Harrill_HTTr_Viability_MCF7: CCTE's 6-hour Cell Viability Assessment for the High-Throughput Transcriptomics (HTTr) Platform, in MCF-7 cells cultured in DMEM + 10% fetal bovine serum, Harrill Lab (AID 2284010)
In short: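 Membrane integrity was scored by high-content imaging of propidium iodide dye exclusion after a 6 h exposure across an eight-point dilution series. Data were fitted bidirectionally relative to DMSO as negative control and baseline.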

[7] = CCTE_Harrill_HTTr_Apoptosis_MCF7: CCTE's 6-hour Apoptosis Assessment for the High-Throughput Transcriptomics (HTTr) Platform, in MCF-7 cells cultured in DMEM + 10% fetal bovine serum, Harrill Lab (AID 2284011)
In short: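 Cells are dosed with test chemicals at eight concentrations and imaged 6 hours later for caspase-3/7 activity using a green fluorogenic detection reagent. Activity is fitted in both directions against DMSO controls.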

[8] = CCTE_Harrill_HTTr_CellCount_MCF7: CCTE's Cell Proliferation Assessment for the High-Throughput Transcriptomics (HTTr) Platform, Harrill Lab (AID 2284012; active means hit-call score of the fitted dose curve at least 0.9, where 1 is the maximum;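 further: cells exposed to compound for six hours; intended direction is loss of nuclei count meaning fewer cells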)
In short: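 MCF-7 cells were exposed for 6 h to an eight-point dilution series; Hoechst-labeled nuclei were counted by high content imaging. Curves were fitted bidirectionally against DMSO as negative control and baseline, with signal loss indicating reduced cell count.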

[9] = CCTE_Shafer_MEA_dev_firing_rate_mean: CCTE's Neural Network Formation Assay for Mean Firing Rate, Shafer Lab (AID 2284031)
In short: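 Primary rat cortical neurons on 48-well, 16-electrode MEAs (PEI-coated, laminin at plating), exposed from day 0 with compound renewed at DIV 5 and 9. Spikes recorded DIV 5, 7, 9, 12; well-mean firing rate collapsed to trapezoidal AUC, loss-of-signal vs DMSO.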

[10] = CCTE_Shafer_MEA_dev_per_burst_spike_percent: CCTE's Neural Network Formation Assay for Percent of Spikes in a Burst, Shafer Lab (AID 2284032);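 further: fitted as a decrease in burst spike percentage below DMSO baseline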
In short: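 Rat primary cortical neurons on 16-electrode MEA wells, dosed from plating day 0 for 12 days with renewal on DIV 5 and 9; spikes-in-bursts percentage averaged over bursting electrodes, collapsed as AUC across days 5, 7, 9, 12; loss direction versus DMSO.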

[11] = CCTE_Shafer_MEA_dev_active_electrodes_number: CCTE's Neural Network Formation Assay for Number of Active Electrodes, Shafer Lab (AID 2284040; active means hit-call score of the fitted dose curve at least 0.9, where 1 is the maximum)
In short: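 Rat cortical primary cultures, 1.5 x 10^5 cells/well, PEI-coated MEA, laminin drop. Continuous exposure DIV 0–12; full media/compound change DIV 5, 9. Readout: electrodes with mean firing ≥5 spikes/min; AUC across days; loss vs DMSO.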

[12] = CCTE_Shafer_MEA_dev_burst_rate: CCTE's Neural Network Formation Assay for Burst Rate, Shafer Lab (AID 2284042)
In short: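 Rat primary cortical cultures on PEI/laminin MEA; compound from plating, re-dosed at DIV 5, 9 media change. Single-electrode bursts/recording length, well mean of active electrodes; AUC over DIV 5–12 recordings; loss-of-signal vs DMSO.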

[13] = CCTE_Shafer_MEA_dev_per_burst_interspike_interval: CCTE's Neural Network Formation Assay for Burst Interspike Interval, Shafer Lab (AID 2284044);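 further: mean spike spacing inside bursts as AUC over recordings on days 5 7 9 12; potency for a decrease of within-burst interspike interval below DMSO level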
In short: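 Developmental network-formation MEA in primary rat cortical cultures with exposure spanning days 0–12. Within-burst ISI is averaged per well and integrated across recording days by area under the curve, with DMSO as negative control baseline.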

[14] = CCTE_Shafer_MEA_dev_burst_duration_mean: CCTE's Neural Network Formation Assay for Mean Burst Duration, Shafer Lab (AID 2284045)
In short: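 Primary rat cortical neurons on PEI-coated 16-electrode MEA wells, exposed from plating through day 12 with compound renewed at DIV 5 and 9; spontaneous activity recorded days 5, 7, 9, 12. Well-mean burst duration collapsed as trapezoidal AUC, fitted for loss versus DMSO.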

[15] = CCTE_Shafer_MEA_dev_interburst_interval_mean: CCTE's Neural Network Formation Assay for Mean Interburst Interval, Shafer Lab (AID 2284046);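 further: well-mean interburst interval of bursting electrodes as AUC over four recording days; curve fitted for decrease in interburst interval relative to DMSO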
In short: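 Rat cortical neurons, 1.5 x 10^5 cells/well, 48-well MEA; compound from day 0 through DIV 12, media and treatment renewed DIV 5/9. Recordings DIV 5, 7, 9, 12; well-mean interburst interval → trapezoidal AUC, loss direction vs DMSO.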

[16] = CCTE_Shafer_MEA_dev_inter_network_spike_interval_mean: CCTE's Neural Network Formation Assay for Mean Inter-network Spike Interval, Shafer Lab (AID 2284047)
In short: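 Primary rat cortical neurons on PEI-coated 48-well MEAs (16 electrodes/well) were exposed from plating day 0 to DIV 12, with dosing renewed at DIV 5 and 9. Recordings at DIV 5, 7, 9, 12 were collapsed by trapezoidal AUC, loss-of-signal fit vs DMSO.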

[17] = CCTE_Shafer_MEA_dev_network_spike_number: CCTE's Neural Network Formation Assay for Number of Network Spikes, Shafer Lab (AID 2284048);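 further: synchronized bursts across electrodes counted on days 5 7 9 12 and integrated as AUC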
In short: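 Primary rat cortical neurons were seeded at 1.5 x 10^5 cells/well on PEI-coated 16-electrode MEA wells with laminin, exposed from plating day 0, compound renewed at DIV 5 and 9. Network spikes were recorded on days 5, 7, 9, 12 and summarized as trapezoidal AUC versus DMSO.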

[18] = CCTE_Shafer_MEA_dev_network_spike_peak: CCTE's Neural Network Formation Assay for Mean Number of Electrodes in Network Spike, Shafer Lab (AID 2284049);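 further: fitted for loss of signal meaning fewer electrodes in network spikes than DMSO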
In short: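 Continuous 12-day exposure of rat cortical cultures, starting at plating, on MEA plates. Endpoint: electrodes participating in network-spike peaks, AUC across DIV 5–12, DMSO as negative control.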

[19] = CCTE_Shafer_MEA_dev_spike_duration_mean: CCTE's Neural Network Formation Assay for Mean Spike Duration, Shafer Lab (AID 2284051);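 further: mean network spike duration pooled as area under curve over DIV 5 to 12 recordings; potency for a decrease in mean network spike duration versus DMSO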
In short: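 Rat cortical primary cultures, 48-well MEA (16 electrodes/well); compound from plating, renewed DIV 5, 9. Network spike duration (AxIS adaptive detector) recorded DIV 5/7/9/12, combined as trapezoidal AUC; loss direction vs DMSO.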

[20] = CCTE_Shafer_MEA_dev_network_spike_duration_std: CCTE's Neural Network Formation Assay for Standard Deviation of Network Spike Duration, Shafer Lab (AID 2284052);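 further: area under curve of spike duration SD across recording days 5 to 12; hits are decreases in network spike duration SD versus DMSO vehicle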
In short: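 Rat cortical cultures, 1.5 x 10^5 cells/well, exposed continuously from plating to DIV 12 with media/compound renewal at DIV 5, 9. Spontaneous activity recorded DIV 5/7/9/12, AxIS adaptive spike detector; AUC across days; negative direction vs DMSO.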

[21] = CCTE_Shafer_MEA_dev_per_network_spike_spike_number_mean: CCTE's Neural Network Formation Assay for Mean Number of Spikes in a Network Spike, Shafer Lab (AID 2284053)
In short: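 Rat cortical primary cultures on 48-well MEA; compound from day 0, re-dosed with full media change DIV 5, 9. Recorded DIV 5, 7, 9, 12; spikes in 0.05 s window at network-spike peak ÷ total network spikes; AUC; loss vs DMSO.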

[22] = CCTE_Shafer_MEA_dev_per_network_spike_spike_percent: CCTE's Neural Network Formation Assay for Percent of Spikes in a Network Spike, Shafer Lab (AID 2284054)
In short: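 Primary rat cortical neurons on 16-electrode MEA wells (PEI-coated, laminin at plating), exposed from day 0 with renewal at DIV 5 and 9; spikes within 0.05 s of network-spike peaks over total spikes, AUC across days 5, 7, 9, 12.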

[23] = CCTE_Shafer_MEA_dev_LDH: CCTE's Lactate Dehydrogenase Assay for Cytotoxicity in the Neural Network Formation Assay, Shafer Lab (AID 2284068; active means hit-call score of the fitted dose curve at least 0.9, where 1 is the maximum;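 further: exposure for twelve days from plating with re-dosing on DIV 5 and 9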)
In short: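 Rat cortical primary neurons, MEA culture; dosing day 0–12, full medium plus compound exchange DIV 5, 9. Read-out: LDH enzyme activity, spectrophotometric. DMSO = negative control/baseline; signal loss → cytotoxicity.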

[24] = CCTE_Shafer_MEA_dev_mutual_information_norm: CCTE's Neural Network Formation Assay for Mutual Information Normalization, Shafer Lab (AID 2284091)
In short: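 Rat cortical cultures, 48-well MEA, continuous exposure DIV 0–12 with full media/compound change DIV 5 and 9. Readout: inter-electrode mutual information, AxIS adaptive spike detection; AUC across DIV 5/7/9/12 recordings; DMSO baseline, negative fitting direction.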

[25] = CCTE_Shafer_MEA_dev_correlation_coefficient_mean: CCTE's Neural Network Formation Assay for Mean Correlation Coefficient, Shafer Lab (AID 2284093);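 further: well mean pairwise spike train correlation integrated as AUC over recording days 5 to 12; potency fitted for loss of correlation relative to DMSO vehicle wells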
In short: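 Rat cortical cultures, 1.5 x 10^5 cells/well, dosed from day 0 for 12 days. Spontaneous spikes recorded DIV 5/7/9/12; electrode-pair correlation coefficients averaged, AUC taken. Fit in loss direction vs DMSO.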

[26] = TAMU_PeakParms_SingleDonor1434_Chronotropy: Texas A&M University (TAMU) 1.5-hr Human Induced Pluripotent Stem Cell (iPSC)-derived Cardiomyocytes Calcium (Ca+2) Flux Assay for Cardiotoxicity: Chronotropy (changes in peak frequency) (AID 2284217); conditions: actives raise or lower the signal
In short: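 iPSC-CMs, donor 1434; 4 conc (0.2–100 uM), 0.5% v/v DMSO, 90 min, 37C/5% CO2; Ca2+ flux fluorescence → peak.freq.avg; peak.freq.avg = 0 dropped; bidirectional fit vs DMSO; EC05 POD.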

[27] = TAMU_PeakParms_SingleDonor1434_Asystole: Texas A&M University (TAMU) 1.5-hr Human Induced Pluripotent Stem Cell (iPSC)-derived Cardiomyocytes Calcium (Ca+2) Flux Assay for Cardiotoxicity: Asystole (quiescence of beating) (AID 2284328; active means hit-call score of the fitted dose curve at least 0.9, where 1 is the maximum)
In short: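 Human iPSC-derived cardiomyocytes (donor 1434) were exposed to 0.2, 1, 10 and 100 uM compound in 0.5% DMSO for 90 min at 37C. Ca2+-dye fluorescence gave average peak frequency; POD is EC95, a 95% beat-rate drop versus DMSO.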

O=C(OC(=O)c1ccccc1)c1ccccc1
outcome [1]: inactive | outcome [2]: inactive | outcome [3]: inactive | outcome [4]: inactive | outcome [5]: inactive

O=C1c2ccccc2C(=O)C1c1ccc(Br)cc1
outcome [1]: inactive | outcome [2]: inactive | outcome [3]: inactive | outcome [4]: inactive

c1ccc2cc3c4ccccc4c4ccccc4c3cc2c1
outcome [1]: inactive | outcome [2]: inactive | outcome [3]: inactive | outcome [4]: inactive | outcome [6]: inactive | outcome [7]: inactive | outcome [8]: inactive | outcome [9]: inactive | AC50 [10]: 1970 nM (active) | outcome [11]: inactive | outcome [12]: inactive | AC50 [13]: 1970 nM (active) | outcome [14]: inactive | outcome [15]: inactive | outcome [16]: inactive | outcome [17]: inactive | AC50 [18]: 1980 nM (active) | AC50 [19]: 2970 nM (active) | outcome [20]: inactive | outcome [21]: inactive | AC50 [22]: 3230 nM (active) | AC50 [23]: 2330 nM (active) | outcome [24]: inactive | AC50 [25]: 3220 nM (active) | AC50 [26]: 710 nM (active) | outcome [27]: inactive
